Compounds with a hit are over-represented: about 6.5% of the library has one in this group of screens.
Vaccinia mCherry: inhibitors of vaccinia virus infection (mCherry reporter signal); 310,000 tested, 0.63% active; AID 720579; Vaccinia virus mCherry reporter infection, fluorescence; Potency, µM (series often up to 36.5 µM), for inactives: top-dose activity change, negative = inhibition, actives largely listed as inhibitors; calls by dose curve; tested in A549 cells; also: potency is read from the fitted curve at half-maximal effect; nearly all actives have a fitted effect of over 35% in size
Vaccinia Venus: vaccinia inhibition (Venus reporter); Potency, µM (titrated, usually from 36.5 µM), for inactives: at the top dose activity change, negative = inhibition, usual class: inhibitors; Vaccinia virus Venus reporter expression, fluorescence; 330,000 tested, 0.46% active; calls by dose curve; tested in A549 cells; also: potency is read from the fitted curve at half-maximal effect; nearly all actives have a fitted effect of over 30% in size
Lassa entry inh: inhibitors of Lassa virus binding or cell entry; 300,000 tested, 1.2% active; AID 540256; Lassa virus pseudotype entry inhibition, cell reporter; Potency, µM (series often up to 37.9 µM), inactives show at the highest dose activity change, negative = inhibition, hits mostly inhibitors; calls by dose curve; tested in HEK293 cells; also: potency is read from the fitted curve at half-maximal effect; nearly all actives have a fitted effect of over 50% in size
HCMV inh: human cytomegalovirus inhibition. HFF cells, HCMV-luciferase reporter, 72 h; active compounds read low. activity change, negative = inhibition, % at 57.5 µM. 410,000 tested, 4.5% active. AID 1259415; in the data active = activity change below about -60%; inconclusive = no clear call, values can overlap the other calls; inactive = above about -39%
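Two compound doses tested in HFFs infected with HCMV-luciferase, MOI 1 PFU/cell, 72 h at 37C. Lysate luminescence read with OneGlo; data normalized against buffer-only and 10uM Salinomycin inhibitor controls.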
FMDV inh: blocks foot and mouth disease virus; FMDV antiviral cell-based qHTS; 410,000 tested, 1.2% active; Potency, µM (series often up to 57.9 µM), without a hit: top-dose activity change, negative = inhibition, usual class: inhibitors; calls by dose curve; tested in HEK293T cells; also: read-out not given here; potency is read from the fitted curve at half-maximal effect; nearly all actives have a fitted effect of over 45% in size
Marburg entry inh: inhibitors of Marburg virus binding or cell entry. Marburg virus pseudotyped entry inhibition, cell reporter. 300,000 tested, 1.8% active. Potency, µM (top dose mostly 37.8 µM), for the others: top-dose activity change, negative = inhibition, actives largely listed as inhibitors; calls by dose curve; tested in HEK293 cells; also: potency is read from the fitted curve at half-maximal effect
* marks the source's active call; other numbers are inactive results; i = inactive; ? = inconclusive; nt = no result shown; + = active, no number; ! = repeats disagree; [ ] = remark or other dose. % is scaled to controls: 0 for no effect and ±100 for the full control effect.

SMILES	Vaccinia mCherry	Vaccinia Venus	Lassa entry inh	HCMV inh	FMDV inh	Marburg entry inh
Cc1sc2nc(SCC(=O)NCc3ccco3)n(CCc3ccccc3)c(=O)c2c1C	nt	nt	-23%	-68*	0%	?
CCN1CCN(Cc2ccc(NC(=O)c3ccc(C)c(NC(=O)C(=O)c4c[nH]c5ccccc45)c3)cc2C(F)(F)F)CC1	11µM*	10µM*	nt	-101*	?	nt
CN(C)CCn1c(SCc2ccccc2C#N)nc2c(sc3ccccc32)c1=O	nt	nt	nt	-67*	-11%	nt
Cc1cc(S(=O)(=O)NCc2cccnc2)ccc1F	i	-9%	?	-9	17%	4%[46.1 µM]
CCOc1ccc(NC(=O)Cn2c3ncccc3c(=O)n2-c2ccc(CC)cc2)cc1	-3%[7.34 µM]	-1%[7.34 µM]	-10%[46.1 µM]	-28	-29%	nt
COc1cc(NC(=O)c2ccc(C)cc2C)ccc1NC(=O)c1cc2ccccc2o1	nt	nt	nt	-82*	-30%	nt
O=C(COc1ccccc1C(=O)Nc1ccccc1)NC1CCCCC1	i	-16%	nt	nt	nt	nt
COc1cc(C(=O)NCC(c2ccc(N(C)C)cc2)N2CCc3ccccc32)cc(OC)c1OC (stereo not drawn)	-4%	-5%	-13%[46.1 µM]	-34	-24%	nt
Cc1ccc(N2CC(NC(=O)C3CC3)CC2=O)cc1C (stereo not drawn)	-7%[7.34 µM]	-16%[7.34 µM]	34%[46.1 µM]	-7	-12%	nt
O=C(NCc1cccnc1)C1CCN(S(=O)(=O)c2cc([N+](=O)[O-])ccc2Cl)CC1	14µM*	?	1%	-29	?	-29%
COc1cc2c(cc1NC(=O)CSc1ccccc1)oc1ccccc12	nt	nt	1%	?	73%	3%
O=C(Oc1ccccc1C(=O)Nc1ccccc1)c1ccccc1Br	?	?	-21%	-66*	-29%	-14%
O=C(Nc1cccc(Cl)c1Cl)c1ccc2c(c1)N(Cc1cccc(Cl)c1)C(=O)c1ccccc1S2=O (stereo not drawn)	-5%	-2%	20%[46.1 µM]	-1	-24%	nt
COc1ccc2oc(=O)c(C(=O)N3CCN(C(=O)c4ccccc4)CC3)cc2c1	i	-8%	-3%[46.1 µM]	-95*	-17%	-1%[46.1 µM]
Nc1nc2ccccc2n1CCOc1ccccc1Cl	nt	?	-10%	-19	?	11µM*
Cc1noc(C)c1-c1ccc2ncnc(NCCN3CCOCC3)c2c1	nt	nt	nt	nt	15%	nt
Cc1[nH]c2ccc(F)cc2c(=O)c1SC(F)(F)[C@@H](F)C(F)(F)F	nt	nt	nt	nt	nt	-14%
Cc1ccc(NC(=O)c2cc3c(=O)[nH]c4ccccc4c3n2C)cc1F	8%	-2%	?	-18	-7%	2%[46.1 µM]
COc1ccc2ccccc2c1CN1CCC2(CCC(CNC(=O)c3ccccc3)O2)CC1 (stereo not drawn)	i	-9%	nt	nt	-18%	nt
CC(NC(=O)C(=O)N1CCCCC1)C(c1cccs1)N1CCN(c2ccccc2)CC1 (stereo not drawn)	-2%	-17%	4%[46.1 µM]	+	-3%	9%[46.1 µM]
Cc1cc(C)c2nc(Nc3nc(CSc4nc5ccccc5[nH]4)cc(=O)[nH]3)nc(C)c2c1	-3%	-15%	3%[46.1 µM]	-65*	?	6%[46.1 µM]
CCOC(=O)N1CCN(Cc2ccc3c(c2)CN(C(=O)c2noc4c2CCCC4)CCO3)CC1	-26%	-22%	nt	nt	?	nt
Oc1ccc(CN2CCC(Cc3ccccc3)CC2)c2cccnc12	-21%	?	2.8µM*	-101*	?	?
C/C(CCC(C)C)=N\NC(=O)COc1ccccc1-c1ccccc1	-13%	-11%	?	-90*	-10%	?
COc1ccccc1-c1nc(-c2ccccn2)no1	-10%	-8%	nt	?	-72%	nt
SMILES	Vaccinia mCherry	Vaccinia Venus	Lassa entry inh	HCMV inh	FMDV inh	Marburg entry inh
Cc1cccc(NC(=O)c2ccccc2NC(=O)CCC(=O)O)c1	i	-15%	-6%	-79*	9%	?
Cc1cc(C)c(S(=O)(=O)N2CCC(n3c(C(F)(F)F)nc4cccnc43)CC2)c(C)c1	1%	11%	2%[46.1 µM]	2	11%	nt
O=C(CSc1nc2sc3c(c2c(=O)n1-c1ccccc1)CCCC3)NCc1ccco1	?	?	0%	-93*	0%	14%
c1ccc2oc(-c3[nH]ncc3CN3CCSCC3)cc2c1	-12%	-13%	-16%[46.1 µM]	-30	-19%	?
CCc1ccc(C(C)NC(=O)C2(C)CC2(Br)Br)cc1 (stereo not drawn)	-31%	-20%	?	-22	-26%	-15%
O=C(CC12CC3CC(CC(C3)C1)C2)N/N=C\c1ccc[nH]1	-8%	6%	-9%	-12	14%	18%[46.1 µM]
CCc1c(C2CC2)ncn1Cc1cccc(-c2ccccc2)c1	-7%	-22%	nt	-99*	?	nt
COC(=O)N/N=C/c1cn(CCOc2ccccc2OC)c2ccccc12	nt	nt	nt	nt	-21%	nt
Cc1ccccc1CNC(=O)C1CCN(c2nnc(C)c3c(C)n(-c4ccccc4)nc23)CC1	-26%	-30%	28%[46.1 µM]	-2	-10%	nt
COc1ccc(C(=O)NC(=S)NNC(=O)COc2ccccc2)cc1	?	-15%	18%	-22	28µM*	?
CN1C(C(=O)c2ccccc2)=C(NC(=O)c2ccccc2Br)c2ccccc2S1(=O)=O	-14%	-14%	-1%[46.1 µM]	-22	18%	15%[46.1 µM]
NC(=O)Nn1c(CCC(=O)O)ccc1-c1ccc(F)cc1	nt	nt	7%	-93*	-16%	-26%
O=C(CN1C(=O)CC(c2ccccc2)=Nc2ccccc21)Nc1ccc(Br)cc1	-11%	-8%	-16%[46.1 µM]	-10	22%	nt
Cc1ccc(-c2csc(N3CCC(NS(=O)(=O)c4ccc5c(c4)OCCO5)CC3)n2)cc1	?	8.9µM*	?	-85*	?	?
COc1cccc(C2(CC(=O)N3CCN(c4nonc4C)CC3)CC(=O)N(C3CCCC3)C2=O)c1 (stereo not drawn)	-3%	-15%	nt	nt	32%	nt
O=c1c2sc3ccccc3c2n(Cc2ccc(F)cc2)c(=O)n1Cc1ccco1	-9%	-8%	-3%[46.1 µM]	13	-19%	7%[46.1 µM]
COc1ccc2c(C)c(CCC(=O)NCc3ccc(C)cc3)c(=O)oc2c1	-11%	1%	-18%[46.1 µM]	-9	-20%	4%[46.1 µM]
CCOC(=O)c1ccc(N2CCOCC2)c(NC(=O)c2c(-c3ccccc3)noc2C)c1	-9%	-29%	?	-5	-13%	1.8µM*
CC1CCN(C(=O)CCN2C(=O)/C(=C/c3cccs3)SC2=S)CC1	?	-26%	5.6µM*	6	-11%	?
CCCCn1c(=O)[nH]c(=O)c2c1nc(CN1C(=O)c3ccccc3S1(=O)=O)n2CCC	-6%	1%	18%	-7	?	-3%
Cc1nn(-c2ccccc2)cc1/C=N/NC(N)=S	11µM*	?	9%	7	49%	-8%
CCc1ccccc1NC(=O)CCc1c(C)nn(-c2ccc(N3CCOCC3)nn2)c1C	-9%	-4%	6%[46.1 µM]	-62*!	-19%	nt
Cc1ccc(Sc2ccc(N3CCCC(C(=O)Nc4ccc(F)cc4F)C3)nn2)cc1 (stereo not drawn)	-6%	6%	0.89µM*	-35	-14%	?

Bioassay records as filed in PubChem.
